According to PubChem BioAssay (NCI):
“And” between values parts separate entries of the source, which are not always exact repeats. Equal values may be shown once. Compounds without any hit were thinned out: in the full panel of roughly 83,000, 20% have a hit.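 Activity criterion: percent growth below 10, measured after cells in 96-well plates were exposed to a single compound concentration for 48 hours.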 The source made the active and inactive calls.

Assays:
Test in all cases: NCI-60 one-dose screen, 48 h (100 = growth as untreated, 0 = no growth, -100 = all killed)
Details in all cases: 10 µM unless noted
T-47D breast = test system: T-47D breast
BT-549 breast = test system: BT-549 breast
MDA-MB-435 melanoma = test system: MDA-MB-435 melanoma
SW-620 colon = test system: SW-620 colon
MCF7 breast = test system: MCF7 breast
HCT-116 colon = test system: HCT-116 colon
HCC-2998 colon = test system: HCC-2998 colon
KM12 colon = test system: KM12 colon

Compound | growth (T-47D breast) | growth (BT-549 breast) | growth (MDA-MB-435 melanoma) | growth (SW-620 colon) | growth (MCF7 breast) | growth (HCT-116 colon) | growth (HCC-2998 colon) | growth (KM12 colon)
CC(Sc1ccccc1)C(=O)O (centres undefined) | 105% (inactive) | 96.5% (inactive) | 96.5% (inactive) | 102% (inactive) | 99.5% (inactive) | 88% (inactive) | 120% (inactive) | 107% (inactive)
Cc1nonc1-c1ccc2c(c1)OCO2 | 88.5% (inactive) and 98.4% (inactive) | 111% (inactive) and 115% (inactive) | 89.9% (inactive) and 109% (inactive) | 105% (inactive) and 107% (inactive) | 99.6% (inactive) and 98.3% (inactive) | 112% (inactive) and 98.5% (inactive) | 100% (inactive) and 107% (inactive) | 95.4% (inactive) and 116% (inactive)
CCNC(=O)Nc1ncccc1OCc1ccc(F)cc1 | 90.3% (inactive) | 114% (inactive) | 101% (inactive) | 104% (inactive) | 84% (inactive) | 97.9% (inactive) | 91.2% (inactive) | 88.1% (inactive)
O=C(/C=C/c1ccccc1)c1cccs1 | 97.3% (inactive) and 104% (inactive) | 104% (inactive) and 107% (inactive) | 88.9% (inactive) and 85.1% (inactive) | 84.6% (inactive) and 98.3% (inactive) | 29.1% (inactive) and 21.7% (inactive) | 74% (inactive) and 57.3% (inactive) | 97.3% (inactive) and 130% (inactive) | 69.6% (inactive) and 70% (inactive)
CCOc1ccc(C(=O)Cc2ccccc2)cc1 | 98% (inactive) and 100% (inactive) | 113% (inactive) and 116% (inactive) | 106% (inactive) and 102% (inactive) | 108% (inactive) and 110% (inactive) | 103% (inactive) and 104% (inactive) | 107% (inactive) and 110% (inactive) | 106% (inactive) and 98.2% (inactive) | 116% (inactive) and 110% (inactive)
Cc1ccc(-c2nc3nc(-c4ccccc4)nc(N4CCN(S(=O)(=O)c5ccccc5)CC4)c3o2)cc1 | 94.5% (inactive) | 64.5% (inactive) | 95.7% (inactive) | 92.9% (inactive) | 92.7% (inactive) | 65.2% (inactive) | 102% (inactive) | 104% (inactive)
N=C(N)SCc1c2ccccc2c(CSC(=N)N)c2ccccc12 | 71.5% (inactive) | 102% (inactive) | 74% (inactive) | 43.1% (inactive) | 38.3% (inactive) | 40.4% (inactive) | 79.5% (inactive) | 59.7% (inactive)
C=C(CN1CC=CCC1)[C@@H]1CC[C@]2(COC(C)=O)CC[C@]3(C)[C@H](CC[C@@H]4[C@@]5(C)CC[C@H](O)C(C)(C)[C@@H]5CC[C@]43C)[C@@H]12 | 78.7% (inactive) | 106% (inactive) | 99.2% (inactive) | 97.4% (inactive) | 90.4% (inactive) | 93.6% (inactive) | 112% (inactive) | 106% (inactive)
CC(=O)c1c(C)nc2ccccc2c1/C=C/c1cccc(C)c1 | 38.6% (inactive) | 64.2% (inactive) | 5.84% (active) | 29.4% (inactive) | 24.2% (inactive) | 32.9% (inactive) | 79.4% (inactive) | 52.1% (inactive)
O=[N+]([O-])c1cc(C(F)(F)F)ccc1Sc1ccc(C(F)(F)F)cc1[N+](=O)[O-] | 70% (inactive) | 79.3% (inactive) | 21.3% (inactive) | 20.6% (inactive) | 67.7% (inactive) | 10.7% (inactive) | 99.4% (inactive) | 65.8% (inactive)
COc1cc(/C=C2\CCC/C(=C\c3cc(CN4CCCC4)c(O)c(OC)c3)C2=O)cc(CN2CCCC2)c1O | 95.9% (inactive) | 49.2% (inactive) | 8.88% (active) | 25.8% (inactive) | 14.3% (inactive) | -34.5% (active) | 52.3% (inactive) | 11.9% (inactive)
O=C(NCCCN1CCCCC1)c1ccc(-c2nc3ccc4[nH]ncc4c3c3c2CCCC3)cc1 | 86.9% (inactive) | 31.4% (inactive) | 26.7% (inactive) | 24.5% (inactive) | 31.8% (inactive) | 16.8% (inactive) | 76% (inactive) | 20.6% (inactive)
[Cu+].[NH-][C@H]1C[N-]C(=O)[C@H]([C@H]2CCN=C(N)N2)[N-]C(=O)/C(=C\NC(N)=O)[N-]C(=O)[C@H](CNC(=O)C[C@@H](N)CCCN)[N-]C(=O)[C@H](CO)[N-]C1=O | 89.5% (inactive) | 104% (inactive) | 94.3% (inactive) | 91.7% (inactive) | 101% (inactive) | 97.4% (inactive) | 110% (inactive) | 101% (inactive)
COc1ccc(Oc2nc(Nc3ccc(N4CCOCC4)cc3)ncc2NC(=O)c2cc(OC)cc(OC)c2)cc1 | 93.6% (inactive) | 90.1% (inactive) | 40.4% (inactive) | 71.4% (inactive) | 76.9% (inactive) | 87.9% (inactive) | 98.4% (inactive) | 79.3% (inactive)
Nc1ccc(-c2nc3ccc4[nH]ncc4c3c3c2CCCC3)cc1F | 14.6% (inactive) | 10% (inactive) | 14.2% (inactive) | 18.7% (inactive) | 29.2% (inactive) | 11.1% (inactive) | 44.3% (inactive) | 12.3% (inactive)
O=c1ccc2nc(-c3ccccn3)nn(-c3ccccc3)c-2c1 | -28.4% (active) | 86.6% (inactive) | 90.7% (inactive) | -61.8% (active) | -56% (active) | 48.7% (inactive) | 98.8% (inactive) | 98.4% (inactive)
CCc1c2c(nc3ccc(OCc4ccc(B5OC(C)(C)C(C)(C)O5)cc4)cc13)-c1cc3c(c(=O)n1C2)COC(=O)[C@]3(O)CC | 0.841% (active) | 28.8% (inactive) | 9.46% (active) | 15.6% (inactive) | 2.53% (active) | 2.03% (active) | 26.7% (inactive) | 0.421% (active)
Cc1ccc(-c2nc([P+](c3ccccc3)(c3ccccc3)c3ccccc3)c(Nc3ccccc3)o2)cc1 | 8.18% (active) | 2.14% (active) | -32.9% (active) | -29.9% (active) | 0.233% (active) | -22.2% (active) | -51.5% (active) | -35.1% (active)
C#CCOc1cccc(Nc2ncc3ncn(C4CCN(C(=O)CCl)C4)c3n2)c1 (centres undefined) | -10.5% [6.25 µM] (active) | 29.3% [6.25 µM] (inactive) | 35.2% [6.25 µM] (inactive) | -41.4% [6.25 µM] (active) | 8.03% [6.25 µM] (active) | 0.194% [6.25 µM] (active) | 74.9% [6.25 µM] (inactive) | 87.5% [6.25 µM] (inactive)
O=C(Nc1ccc(Cl)c(Cl)c1)Nc1ccc(Cl)c(Cl)c1 | -51.5% (active) and 12.6% (inactive) | -83.3% (active) and 37.7% (inactive) | -80.9% (active) and 13.6% (inactive) | -60.5% (active) and 19.3% (inactive) | -75.9% (active) and 13.6% (inactive) | -89.9% (active) and 4.25% (active) | -95.9% (active) and 22.8% (inactive) | -96.3% (active) and 14% (inactive)
C=C1C(=O)O[C@H]2[C@H]1CC/C(COC(=O)NCCCCNC(=O)OC/C1=C/CC[C@@]3(C)O[C@H]3[C@H]3OC(=O)C(=C)[C@@H]3CC1)=C\CC[C@@]1(C)O[C@@H]21 | 9.48% (active) | -40% (active) | -25.6% (active) | -27.8% (active) | 9.53% (active) | -65.2% (active) | 89.5% (inactive) | 88.2% (inactive)
Cc1ccc(-c2nc3nc(-c4ccc(Cl)cc4)nc(N4CCCNCC4)c3o2)cc1 | -36.5% (active) | 99.4% (inactive) | -81.1% (active) | -81.9% (active) | -79.4% (active) | -75.6% (active) | -78.8% (active) | -88.7% (active)
COc1cc(OC)cc(-c2ccc(-c3ccc(C(=N)N)cn3)s2)c1 | 96.7% (inactive) | 95.1% (inactive) | 82.5% (inactive) | 5.08% (active) | 13% (inactive) | -12.6% (active) | 56.1% (inactive) | 40.7% (inactive)
COc1ccc(-c2nn3c(-c4cc(F)c(Cl)cc4Cl)nnc3s2)cc1 | 50.3% (inactive) | 54.3% (inactive) | 3.5% (active) | 20.8% (inactive) | 18.3% (inactive) | 20.9% (inactive) | 42.1% (inactive) | 46.8% (inactive)
C=C(C)[C@@H]1CC[C@]2(C(=O)O)CC[C@]3(C)[C@H](CC[C@@H]4[C@@]5(C)CCC(N)C(C)(C)[C@@H]5CC[C@]43C)[C@@H]12 (some centres undefined) | -4.16% (active) | 101% (inactive) | -51% (active) | 16.3% (inactive) | 2.48% (active) | 2.64% (active) | 23.8% (inactive) | 24.2% (inactive)
Cc1ccccc1SSc1ccccc1C | 101% (inactive) | 83.9% (inactive) | 110% (inactive) | 55% (inactive) | 56.1% (inactive) | 55% (inactive) | 128% (inactive) | 96.9% (inactive)
Nc1nc2c(s1)CCc1cn(S(=O)(=O)c3ccccc3)cc1-2 | 81.6% (inactive) and 111% (inactive) | 84% (inactive) and 109% (inactive) | 91.1% (inactive) and 107% (inactive) | 99.7% (inactive) and 99.3% (inactive) | 93.4% (inactive) and 94.3% (inactive) | 84.5% (inactive) and 100% (inactive) | 111% (inactive) and 106% (inactive) | 94.6% (inactive) and 108% (inactive)
O=C(/C=C\c1ccc(Cl)c(Cl)c1)c1ccccc1 | 77.4% (inactive) and 86.9% (inactive) | 103% (inactive) | 70.5% (inactive) and 100% (inactive) | 31.9% (inactive) and 95.1% (inactive) | 18.8% (inactive) and 28.2% (inactive) | 22.7% (inactive) and 62.1% (inactive) | 95.2% (inactive) and 104% (inactive) | 96.6% (inactive)
